Experimental data from PubChem BioAssay (EPA / NIEHS).
Records with an inconclusive call do not appear. Active and inactive are the calls of the source. Rule for the calls: active = hit-call score of the fitted dose curve at least 0.9, where 1 is the maximum; inconclusive = response in the unintended direction; inactive = score below 0.9.

biological target: Nuclear receptor subfamily 1 group I member 3 (Homo sapiens) (UniProt Q14994); assay: ATG_CAR_TRANS: Attagene TRANS-FACTORIAL HepG2 Assay for human Constitutive Androstane Receptor (CAR) (AID 2282969); settings: HepG2 Attagene TRANS-FACTORIAL CAR reporter;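 note: activators raise reporter mRNA above DMSO so AC50 marks induction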
Protocol: ATG_TRANS is a cell-based, multiplexed-readout assay that uses HepG2, a human liver cell line, with measurements taken at 24 hours after chemical dosing in a 24-well plate.ATG_CAR_TRANS is one of 30 assay component(s) measured or calculated from the ATG_TRANS assay. It is designed to make measurements of mRNA induction, a form of inducible reporter, as detected with fluorescence intensity signals by Reverse transcription polymerase chain reaction (RT-PCR) and Capillary electrophoresis technology.Data from the assay component ATG_CAR_TRANS was analyzed into 1 assay endpoint. This assay endpoint, ATG_CAR_TRANS, was analyzed in the positive analysis fitting direction relative to DMSO as the negative control and baseline of activity. Using a type of inducible reporter, measures of mRNA for gain-of-signal activity can be used to understand the reporter gene at the transcription factor-level as they relate to the gene NR1I3. Furthermore, this assay endpoint can be referred to as a primary readout, because this assay has produced multiple assay endpoints where this one serves a reporter gene function. To generalize the intended target to other relatable targets, this assay endpoint is annotated to the nuclear receptor intended target family, where the subfamily is non-steroidal.
Human liver HepG2 cells are transiently transfected with multiple reporter transcription units (MRTUs) in 6-well plates using FuGene 6 reagent (Roche; 3 ml FuGene/1 mg DNA). The MRTU constructs are regulated by a cis-regulating element (promoter). […] A major difference between the CIS and TRANS system is that in CIS activities of endogenous TFs are measured, whereas the TRANS assay evaluates changes in activities of exogenous, chimeric NR-Gal4 proteins. […] At the end of 24 hour incubation, total RNA was isolated using TriZol reagent (Invitrogen). The isolated RNA is then reverse-transcribed using oligo(dT) primer and Mo-MLV reverse transcriptase (Invitrogen) with DNAse I (Ambion) treatment for 30 min. The one-tenth of the produced cDNA was amplified by PCR using Taq DNA polymerase (Invitrogen) and two reporter sequence-specific primers. The PCR products were fluorescently labeled by primer extension with 6-arboxyfluorescein (6-FAM) 5'-labeled reporter sequence-specific primer (2 min at 95 C, 20 s at 68 C and 10 min at 72 C) and these products were digested with 5U of HpaI (New England Biolabs) for 2h at 37 C. The fragments were purified using Qiaquick PCR columns (Qiagen), analyzed on an ABI 3130xL genetic analyzer (Applied Biosystems) with peak positions identified by using a set of X-rhodamine (ROX)-labeled MapMarker1000 molecular weight standards (BioVentures). The raw capillary electrophoresis data was processed using Attagraph software (Attagene).

Nuclear receptor subfamily 1 group I member 3 (Homo sapiens), sequence (Q14994 whole entry, looked up): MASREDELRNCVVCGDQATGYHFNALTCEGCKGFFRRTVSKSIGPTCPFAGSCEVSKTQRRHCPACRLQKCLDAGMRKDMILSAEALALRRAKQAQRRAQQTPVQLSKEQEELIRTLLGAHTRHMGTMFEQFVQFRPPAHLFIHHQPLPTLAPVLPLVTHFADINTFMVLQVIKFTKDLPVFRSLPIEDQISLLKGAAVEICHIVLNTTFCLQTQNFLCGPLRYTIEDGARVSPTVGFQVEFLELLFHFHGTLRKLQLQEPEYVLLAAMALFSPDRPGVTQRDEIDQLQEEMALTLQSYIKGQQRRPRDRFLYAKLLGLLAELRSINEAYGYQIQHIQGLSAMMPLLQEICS

Row | Compound | outcome
1 | COc1cc(S(=O)(=O)O)c(C)cc1N=Nc1c(O)ccc2cc(S(=O)(=O)O)ccc12 | inactive
2 | CCOc1ccc2c(c1)C(C)=CC(C)(C)N2 | inactive
3 | CCNc1cccc(C)c1 | inactive
4 | COc1ccc(C)cc1N | inactive
5 | Oc1ccc2ccccc2c1N=Nc1ccccc1 | inactive
6 | O=C(OCCCCCOC(=O)c1ccccc1)c1ccccc1 | inactive
7 | Nc1ccccc1N | inactive
8 | CCCCCCC(=O)OCC | inactive
9 | COc1cc(C=O)ccc1O | inactive
10 | CCCCCCCCCCCCCO | inactive
11 | Oc1ccc2c(c1)OC[C@@H](N1CCC(O)(c3ccc(F)cc3)CC1)[C@H]2O | inactive
12 | Cc1ccc(C(C)C)c(O)c1 | inactive
13 | Cc1cccc([N+](=O)[O-])c1C | inactive
14 | CC1(C)NC(=O)NC1=O | inactive
15 | Nc1ccc2c(c1)C(=O)c1ccccc1C2=O | inactive
16 | O=c1c(O)c(-c2ccc(O)c(O)c2)oc2cc(O)cc(O)c12 | inactive
17 | FC(F)(F)C(F)(F)C(F)(F)C(F)(F)C(F)(F)C(F)(F)CCI | inactive
18 | NCC1(Cc2noc(=O)[nH]2)CCCCC1 | inactive
19 | CN[C@H]1CC[C@@H](c2ccc(Cl)c(Cl)c2)c2ccc(S(N)(=O)=O)cc21 | inactive
20 | C[Si]1(C)O[Si](C)(C)O[Si](C)(C)O[Si](C)(C)O1 | inactive
21 | Cc1cc(NC(=O)C(=O)O)cc(C)c1Oc1ccc(O)c2c1CCC2 | inactive
22 | Cc1ccc(C)c(O)c1C | inactive
23 | CCCCc1ccc2c(n1)[C@@H](c1ccc(OC)cc1C[C@H](C)C(=O)O)[C@H](C(=O)O)[C@H]2c1ccc2c(c1)OCO2 | inactive
24 | Cc1ccc(C)c(C)c1 | inactive
25 | CCCCC(CC)COC(=O)CC(C(=O)OCC(CC)CCCC)S(=O)(=O)O (stereo not given) | inactive
